Test results: the supplement of paper PMC8975748
Counter-ions that a name gives are not always drawn.

test system: Saccharomyces cerevisiae BY4741 SeMeCo community; assay: z-score of subpopulation abundance vs DMSO median, subpopulation auxotrophic for LM; higher = larger share of this subpopulation than in DMSO controls; details: 10 µM; 24 h; SM minimal medium; subpopulation (auxotrophy): LM
Procedure, shortened: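 Four plasmids, each restoring a single auxotrophy and encoding a distinct fluorescent protein, were carried by a Saccharomyces cerevisiae BY4741 community. After overnight growth to OD600 1.0 and dilution to 0.3, 70 µl per well was grown for 24 h in minimal SM medium on 384-well plates acoustically predosed with library drugs at 10 µM final. Following paraformaldehyde fixation, automated confocal microscopy was used, with single-auxotroph fluorescent strains defining thresholds and autofluorescence correction. Subpopulation abundance was then scored as a z-score against the vehicle-well median.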

Point of comparison: `O=C(c1ccc(OCCN2CCCCC2)cc1)c1c(-c2ccc(O)cc2)sc2cc(O)ccc12` [Raloxifene HCl], “z-score of subpopulation abundance” value 1.33. Against it:
- Cc1onc(-c2c(F)cccc2Cl)c1C(=O)N[C@@H]1C(=O)N2[C@@H]1SC(C)(C)[C@@H]2C(=O)O [Flucloxacillin sodium] — lower, -0.65
- Cc1ncc([N+](=O)[O-])n1CC(O)CCl (stereo unspecified) [Ornidazole] — lower, 0.41
- OC(CCCN1CCCCC1)(c1ccccc1)c1ccccc1 [Diphenidol HCl] — lower, -0.56
- Cc1ccccc1OCC(O)CO (stereo unspecified) [Mephenesin] — lower, 0.02
- C[C@@H](O)[C@H]1C(=O)N2C(C(=O)[O-])=C(SC3Cn4cnc[n+]4C3)[C@H](C)[C@H]12 (stereo partly specified) [Biapenem] — lower, -0.22
- CO/N=C(\C(=O)N[C@@H]1C(=O)N2C(C(=O)OC(C)OC(C)=O)=C(COC(N)=O)CS[C@H]12)c1ccco1 (stereo partly specified) [Cefuroxime axetil] — lower, -1.34
- Oc1c(Cl)cc(Cl)c2cccnc12 [Chloroxine] — higher, 10.6
- CC1(C)CC[C@]2(C(=O)O)CC[C@]3(C)C(=CC[C@@H]4[C@@]5(C)CC[C@H](O)C(C)(C)[C@@H]5CC[C@]43C)[C@@H]2C1 [Oleanolic Acid] — lower, 0.88
- CCOC(=O)C1=C(C)NC(C)=C(C(=O)OC)C1c1cccc(Cl)c1Cl (stereo unspecified) [Felodipine] — higher, 4.88
- O=C1CCc2cc(OCCCCc3nnnn3C3CCCCC3)ccc2N1 [Cilostazol] — lower, -0.83
- O=C(O)CCNC(=O)c1ccccc1 [Betamipron] — lower, -0.71
- O=c1cc(-c2ccc(O)c(O)c2)oc2cc(O)cc(O)c12 [Luteolin] — lower, 0.14
- CN1C[C@@H]2C[C@H]1CN2c1cc2c(cc1F)c(=O)c(C(=O)O)cn2C1CC1 [Danofloxacin Mesylate] — lower, -0.68
- CC(=O)Oc1ccccc1C(=O)O [Aspirin] — lower, 0.16
- Cc1noc(NS(=O)(=O)c2ccc(N)cc2)c1C [Sulfisoxazole] — lower, 0.69
- O=C(NCCO[N+](=O)[O-])c1cccnc1 [Nicorandil] — lower, -0.01
- O=C1C(CC[S+]([O-])c2ccccc2)C(=O)N(c2ccccc2)N1c1ccccc1 (racemic) [(+/-)-Sulfinpyrazone] — lower, 0.26
- CCCCCCCCCC(=O)N[C@@H](Cc1c[nH]c2ccccc12)C(=O)N[C@H](CC(N)=O)C(=O)N[C@@H](CC(=O)O)C(=O)N[C@@H]1C(=O)NCC(=O)N[C@@H](CCCN)C(=O)N[C@@H](CC(=O)O)C(=O)N[C@H](C)C(=O)N[C@@H](CC(=O)O)C(=O)NCC(=O)N[C@H](CO)C(=O)N[C@@H]([C@H](C)CC(=O)O)C(=O)N[C@@H](CC(=O)c2ccccc2N)C(=O)O[C@@H]1C [Daptomycin] — higher, 1.51
- OCc1ccc(Cl)cc1Cl [2,4-dichlorobenzyl alcohol] — lower, 0.21
- CN(C)CCC=C1c2ccccc2CCc2ccccc21 [Amitriptyline HCl] — lower, -0.17
- COc1ccccc1OCC(O)CN1CCN(CC(=O)Nc2c(C)cccc2C)CC1 (stereo unspecified) [Ranolazine] — lower, 0.68
- COc1cc(C(C)=O)ccc1OCCCN1CCC(c2noc3cc(F)ccc23)CC1 [Iloperidone] — lower, 0.71
- Nc1ccc(S(=O)(=O)Nc2ccccn2)cc1 [Sulfapyridine] — lower, -0.18
- CCOC(=O)C1=C[C@@H](OC(CC)CC)[C@H](NC(C)=O)[C@@H](N)C1 [Oseltamivir Phosphate] — lower, 0.27
- N#CC(c1ccc(Cl)cc1)c1c(Cl)cc(-n2ncc(=O)[nH]c2=O)cc1Cl (stereo unspecified) [Diclazuril] — lower, -0.81
- O=C1NCC2(CCN(CCc3ccccc3)CC2)O1 [Fenspiride HCl] — lower, -0.15
- CCCN[C@H]1CCc2nc(N)sc2C1 [Pramipexole dihydrochloride] — lower, -0.39
- O=C(O)c1ccccc1O [Salicylic acid] — lower, -0.74
- CCCOc1ccc(C(=O)OCCN(CC)CC)cc1N [Proparacaine HCl] — lower, -0.38
- CC(C)(O/N=C(\C(=O)N[C@@H]1C(=O)N2C(C(=O)[O-])=C(C[n+]3ccccc3)CS[C@H]12)c1csc(N)n1)C(=O)O [Ceftazidime] — lower, -0.09
